For 7 compounds, composite z-score and z-score results are on record in PubChem BioAssay.

Test [1] has as its system Plasmodium falciparum Sir2 (PF13_0152, Sir2A). Put plainly: Plasmodium falciparum Sir2A binding compounds – biochemical, small-molecule microarray, 635 nm fluorescence, primary screen (AID 1098).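 Note: score merges spot fluorescence intensity with its signal-to-noise ratio.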 Conditions: fluorescence 635 nm, higher = more signal.
Test [2] in a line: probe aDKK1 binding to arrayed compounds – biochemical, biotinylated probe, 635/667 nm fluorescence, primary screen (AID 1099).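 Note: score merges 667nm spot fluorescence with signal to noise across triplicate slides.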 Conditions: small-molecule microarray, higher = more signal.
Test [3] can be described thus: probe aCHRDL2 binding to arrayed compounds – biochemical, biotinylated probe, 635/667 nm fluorescence, primary screen (AID 1100). Conditions: small-molecule microarray, higher = more signal.
Test [4] can be described thus: change in splice reporter luminescence, either direction, cell-based, HEK293, spliceosome inhibition project, primary screen (AID 1101).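 Note: HEK293 cells carrying a splicing-competent luciferase reporter gene; test concentration not given here.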 Conditions: HEK293 splicing luciferase reporter, 24 h, higher = more signal, called active from +8 up or from −8 down. (In general: In a reporter assay the amount or activity of a reporter protein is the signal.)
For test [5], the target named is Fibroblast growth factor 10 (Homo sapiens) (UniProt O15520). Put plainly: compounds binding fibroblast growth factor 10 – biochemical, small-molecule microarray, 635 nm fluorescence, primary screen (AID 1102). Conditions: FGF10 binding, fluorescence 635 nm, higher = more signal.
Test [6] has as its system glycogen synthase kinase-3 (GSK3A per assay name; protocol says GSK3B). Put plainly: compounds binding glycogen synthase kinase-3 – biochemical, small-molecule microarray, 635 nm fluorescence, GSK3A, primary screen (AID 1103). Note: the record names both GSK3A and GSK3B. Conditions: fluorescence 635 nm, higher = more signal.
Test [7] concerns the target Epidermal growth factor receptor (Homo sapiens) (UniProt P00533). In words: compounds binding epidermal growth factor receptor – biochemical, small-molecule microarray, 635 nm fluorescence, primary screen (AID 1104).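 Note: score merges 667 nm emission intensity with spot signal to noise over triplicate slides.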 The note with it: EGFR binding, higher = more signal.
Test [8] addresses Follistatin-related protein 3 (Homo sapiens) (UniProt O95633). Put plainly: compounds binding follistatin-related protein 3 – biochemical, small-molecule microarray, 635 nm fluorescence, primary screen (AID 1105).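 Note: score merges emission near 667 nm and signal to noise per printed spot across three slides.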 Conditions: FSTL3 binding, higher = more signal.
For test [9], the target named is Dickkopf-related protein 1 (Homo sapiens) (UniProt O94907). In words: small molecules binding DKK1 protein – biochemical, small-molecule microarray, 635 nm fluorescence scan, primary screen (AID 1106).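 Note: score merges emission near 667 nm with signal to noise over three replicate slides.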 The note with it: higher = more signal.
For test [10], the system named is Inhibin beta A chain (activin A). Put plainly: small molecules binding activin A – biochemical, small-molecule microarray, 635 nm fluorescence scan, primary screen (AID 1107).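 Note: mouse activin A protein probed at 4.33 µg/mL on printed slides; score merges bound-protein fluorescence near 667 nm with spot signal-to-noise.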 The note with it: INHBA, higher = more signal.
Test [11] relates to Human papillomavirus type 1a protein E7 (residues 44-93). Put plainly: small molecules binding HPV E7 44-93 – biochemical, small-molecule microarray, residues 44-93, 635 nm fluorescence, primary screen (AID 1108).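 Note: E7 fragment applied at 1 µg/mL in TBST for 1 h at 4 C; score combines spot fluorescence with its signal to noise ratio.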 Conditions: fluorescence 635 nm, higher = more signal.
Test [12] is described as follows: hepatitis C replication reporter changes, two-sided – Huh7 cells, luciferase reporter, HCV replication inhibitor project, primary screen (AID 1109).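 Note: huh7 hepatoma cells harbouring a luciferase neomycin HCV replicon reporter; luciferase luminescence as measure of HCV replicon replication; test concentration not given here.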 Conditions: Huh7 HCV replicon luciferase reporter, 48 h; higher = more signal.
Test [13] addresses Left-right determination factor 2 (Homo sapiens) (UniProt O00292). Put plainly: small molecules binding LEFTY2 protein – biochemical, small-molecule microarray, 635 nm fluorescence scan, primary screen (AID 1110). The note with it: higher = more signal.
Test [14] addresses Calmodulin-1 (Homo sapiens) (UniProt P0DP23). Put plainly: small molecules binding calmodulin-1 with EGTA – biochemical, small-molecule microarray, Cy5-labelled CALM1, profiling panel (AID 1111).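 Note: labelled calmodulin applied in Tris saline Tween buffer holding calcium plus EGTA and DTT.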 The note with it: Cy5-CALM1 binding fluorescence, higher = more signal.
The target is the same in test [15]. In words: small molecules binding Ca-loaded calmodulin-1 – biochemical, small-molecule microarray, Cy5-labelled CALM1, plus calcium, artefact control for SMM control-protein annotation, profiling panel (AID 1112).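 Note: score merges spot fluorescence with signal to noise from triplicate slides.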 The note with it: Cy5-CALM1 binding fluorescence, higher = more signal.
Test [16] in a line: probe aWnt5a binding to arrayed compounds – biochemical, biotinylated probe, 635/667 nm fluorescence, primary screen (AID 1113).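 Note: score merges 667 nm fluorescence intensity with signal-to-noise per printed feature.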 Conditions: small-molecule microarray, higher = more signal.
Test [17] in a line: probe aShh binding to arrayed compounds – biochemical, biotinylated probe, 635/667 nm fluorescence, primary screen (AID 1114).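 Note: probe is biotin-labelled aShh protein from a stem cell growth factor screen; measures binding of labelled protein to compounds printed on the slide; score merges feature fluorescence at 667 nm with signal-to-noise.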 The note with it: small-molecule microarray, higher = more signal.
Test [18] in a line: probe aNog binding to arrayed compounds – biochemical, biotinylated probe, 635/667 nm fluorescence, primary screen (AID 1115).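 Note: probe is biotinylated aNog protein used at 0.15 µg/mL for 1 h at 4 C; z-score combines 667 nm fluorescence of each spot with its signal to noise.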 Conditions: small-molecule microarray, higher = more signal.
The target of test [19] is Torsin-1A-interacting protein 1 (Homo sapiens) (UniProt Q5JTV8). In words: compound microarray binding of lysate hLAP1 – cell lysate, small-molecule microarray, COS7 lysate, 635/667 nm fluorescence, primary screen (AID 1116). Conditions: 635 nm fluorescence, higher = more signal.
The target of test [20] is Alpha-bungarotoxin (Bungarus multicinctus) (UniProt P60615). In words: compounds binding labelled alpha-BTX control protein – biochemical, small-molecule microarray, Alexa647 label, 635/667 nm fluorescence, artefact control for SMM control protein annotation, profiling panel (AID 1117). Conditions: alpha-BTX-A647 binding fluorescence, higher = more signal.

The source made the active and inactive calls.

Chain of Dickkopf-related protein 1 (Homo sapiens) (O94907 whole entry, looked up): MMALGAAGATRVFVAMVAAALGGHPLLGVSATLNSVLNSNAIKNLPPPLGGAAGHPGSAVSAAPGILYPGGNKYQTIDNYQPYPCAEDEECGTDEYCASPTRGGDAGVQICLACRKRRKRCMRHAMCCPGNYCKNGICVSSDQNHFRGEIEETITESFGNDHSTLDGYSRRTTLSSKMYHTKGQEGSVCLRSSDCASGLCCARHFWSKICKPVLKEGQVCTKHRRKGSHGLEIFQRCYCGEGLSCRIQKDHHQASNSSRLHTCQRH
Chain of Follistatin-related protein 3 (Homo sapiens) (O95633 whole entry, looked up): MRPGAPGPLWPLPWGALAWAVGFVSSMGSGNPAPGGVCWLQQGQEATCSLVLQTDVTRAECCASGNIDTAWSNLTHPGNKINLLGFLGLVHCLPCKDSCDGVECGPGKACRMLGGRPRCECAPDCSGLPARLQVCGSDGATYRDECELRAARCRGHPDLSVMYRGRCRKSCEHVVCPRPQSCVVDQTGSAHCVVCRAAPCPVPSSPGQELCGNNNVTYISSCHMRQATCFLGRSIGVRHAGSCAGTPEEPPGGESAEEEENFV
Chain of Epidermal growth factor receptor (Homo sapiens) (P00533 whole entry, looked up): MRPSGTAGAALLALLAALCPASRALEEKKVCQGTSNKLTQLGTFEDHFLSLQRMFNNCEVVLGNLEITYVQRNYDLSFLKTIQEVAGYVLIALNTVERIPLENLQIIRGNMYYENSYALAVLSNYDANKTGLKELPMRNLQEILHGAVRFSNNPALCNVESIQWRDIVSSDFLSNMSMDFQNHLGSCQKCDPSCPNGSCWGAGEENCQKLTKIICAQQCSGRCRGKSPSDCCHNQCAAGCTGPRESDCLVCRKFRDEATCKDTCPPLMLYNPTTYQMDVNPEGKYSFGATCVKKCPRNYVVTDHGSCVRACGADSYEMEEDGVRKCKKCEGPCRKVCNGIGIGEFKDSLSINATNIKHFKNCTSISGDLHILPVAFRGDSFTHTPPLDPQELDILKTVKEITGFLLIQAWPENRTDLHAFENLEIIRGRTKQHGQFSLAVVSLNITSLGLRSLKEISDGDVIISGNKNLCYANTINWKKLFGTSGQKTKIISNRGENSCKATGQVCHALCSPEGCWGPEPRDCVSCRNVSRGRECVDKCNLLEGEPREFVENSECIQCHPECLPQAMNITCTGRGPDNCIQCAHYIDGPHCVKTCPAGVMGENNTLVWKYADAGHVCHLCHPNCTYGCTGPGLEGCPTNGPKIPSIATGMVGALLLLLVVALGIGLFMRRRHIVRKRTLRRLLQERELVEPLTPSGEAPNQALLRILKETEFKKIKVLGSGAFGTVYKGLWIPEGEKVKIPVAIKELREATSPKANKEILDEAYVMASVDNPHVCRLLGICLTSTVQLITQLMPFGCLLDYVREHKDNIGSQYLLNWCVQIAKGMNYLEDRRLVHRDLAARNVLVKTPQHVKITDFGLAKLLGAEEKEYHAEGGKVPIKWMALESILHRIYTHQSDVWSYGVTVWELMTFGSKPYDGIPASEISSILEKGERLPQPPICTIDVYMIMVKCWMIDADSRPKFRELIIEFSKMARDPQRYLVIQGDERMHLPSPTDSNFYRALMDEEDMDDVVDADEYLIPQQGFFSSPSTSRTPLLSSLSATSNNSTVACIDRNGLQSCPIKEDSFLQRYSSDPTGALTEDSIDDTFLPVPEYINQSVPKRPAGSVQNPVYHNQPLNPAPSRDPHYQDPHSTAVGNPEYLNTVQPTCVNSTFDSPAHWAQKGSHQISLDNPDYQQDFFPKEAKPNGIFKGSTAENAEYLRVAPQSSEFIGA
Chain of Torsin-1A-interacting protein 1 (Homo sapiens) (Q5JTV8 whole entry, looked up): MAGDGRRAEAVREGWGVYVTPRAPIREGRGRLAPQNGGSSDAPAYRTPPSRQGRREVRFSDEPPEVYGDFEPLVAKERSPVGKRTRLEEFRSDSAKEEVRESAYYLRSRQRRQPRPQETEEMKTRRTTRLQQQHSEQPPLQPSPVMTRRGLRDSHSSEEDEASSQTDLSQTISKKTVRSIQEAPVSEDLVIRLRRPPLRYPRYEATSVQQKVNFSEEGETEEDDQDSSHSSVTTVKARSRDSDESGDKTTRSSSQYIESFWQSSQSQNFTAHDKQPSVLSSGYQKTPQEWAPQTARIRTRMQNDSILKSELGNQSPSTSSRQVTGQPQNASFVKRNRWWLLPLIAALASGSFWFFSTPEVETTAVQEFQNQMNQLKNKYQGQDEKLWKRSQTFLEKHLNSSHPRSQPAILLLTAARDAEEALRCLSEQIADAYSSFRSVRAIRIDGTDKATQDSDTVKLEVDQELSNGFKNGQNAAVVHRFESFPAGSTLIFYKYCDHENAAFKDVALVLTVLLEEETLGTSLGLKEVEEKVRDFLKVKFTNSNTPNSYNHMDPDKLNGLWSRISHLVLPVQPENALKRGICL
Chain of Fibroblast growth factor 10 (Homo sapiens) (O15520 whole entry, looked up): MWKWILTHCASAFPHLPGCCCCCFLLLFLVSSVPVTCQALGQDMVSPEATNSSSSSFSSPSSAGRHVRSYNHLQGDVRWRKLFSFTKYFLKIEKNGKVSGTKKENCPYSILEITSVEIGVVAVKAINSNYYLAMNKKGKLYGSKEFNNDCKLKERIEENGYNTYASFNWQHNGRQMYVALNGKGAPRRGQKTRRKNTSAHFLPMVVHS
Chain of Left-right determination factor 2 (Homo sapiens) (O00292 whole entry, looked up): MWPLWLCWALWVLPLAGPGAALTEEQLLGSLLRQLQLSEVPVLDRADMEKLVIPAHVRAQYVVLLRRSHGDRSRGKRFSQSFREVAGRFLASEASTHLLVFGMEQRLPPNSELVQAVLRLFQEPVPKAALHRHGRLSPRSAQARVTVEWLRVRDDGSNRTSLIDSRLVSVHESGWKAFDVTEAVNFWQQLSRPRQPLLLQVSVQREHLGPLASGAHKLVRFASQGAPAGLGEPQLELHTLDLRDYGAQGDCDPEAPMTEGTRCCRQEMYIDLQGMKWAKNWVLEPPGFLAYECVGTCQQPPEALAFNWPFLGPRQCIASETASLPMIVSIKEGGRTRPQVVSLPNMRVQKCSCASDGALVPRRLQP
Chain of Alpha-bungarotoxin (Bungarus multicinctus) (P60615 whole entry, looked up): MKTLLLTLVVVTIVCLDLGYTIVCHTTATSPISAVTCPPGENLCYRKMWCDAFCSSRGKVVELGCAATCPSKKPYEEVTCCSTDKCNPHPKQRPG

With `C[N+](C)(C)CCCCCCNC(=O)[C@@H]1C[C@@H]2C(=O)N3CCC[C@H]3C(=O)N2[C@@H]1c1cccc(OCCO)c1`, the composite z-score in test [1] was 1.26; in [2], -0.303; in test [3] it was 0.824; in test [5] it was -0.0327; in [6] it was 0.586; in test [7], 0.36. The composite z-score came out at 0.476 in test [8]; 0.808 in test [9]; 1.03 in test [10]; 1.34 in test [11]; 0.385 in test [13]; 0.233 in test [14]. In addition, the composite z-score in test [15] is -1.07; in test [16], -0.197; in [17], 0.905; in test [18] it was -0.238; in test [19] it was -0.24; in test [20], -0.0576. Also, the z-score in [4] is -0.739 (inactive); in test [12], 1.41.

With `Cc1ccc(S[C@]2(C(=O)NCC(F)(F)F)CC(=O)N(Cc3ccccc3Cl)[C@@H]2c2ccc(CO)cc2I)cc1`, the composite z-score in [1] is 1.23; in test [2], 0.122; in test [3] it was 0.828; in test [5] it was -0.798; in [6], -0.457; in test [7], -1.15. The composite z-score was -0.978 in [8]; -1.05 in [9]; 0.117 in test [10]; 0.859 in test [11]; -0.692 in test [13]; -0.391 in [14]. Moreover, the composite z-score in test [15] was -0.0928; in [16] it was -0.12; in test [17], -0.0035; in test [18], -0.383; in [19], -0.373; in [20] it was 2.06. The results for the z-score in test [4] and in [12] were -1.34 (inactive) and -1.16, respectively.

For the compound `CC(C)CON=C1C[C@@H](O)[C@@H](O)[C@@H]2[C@@H]3C(=O)N(C[C@@H]4CCCO4)C(=O)[C@@H]3CC[C@H]12`, the composite z-score in test [1] is 0.651; in [2], -0.273; in test [3], -0.356; in test [5], 0.505; in test [6] it was 0.33; in [7], 0.265. Moreover, the composite z-score in [8] is 0.417; in test [9], 0.24; in test [10], 0.07; in [11] it was 0.595; in test [13] it was 0.781; in test [14], 0.0832. In addition, the composite z-score in [15] is 0.0249; in test [16] it was -0.178; in test [17], -0.345; in test [18] it was -0.074; in [19], 0.241; in test [20], 0.0141. Moreover, the z-score in [4] was 0.132 (inactive); in test [12], 0.392.

For the compound `CCCCc1nc2c(c3c1C[C@H](C)OC3)CN(CCC(C)C)CC2`, the composite z-score in [1] is 0.956; in [2] it was -0.0466; in test [3], -0.47; in [5], 0.627; in test [6], 1.25; in [7], 0.488. For the same compound, the composite z-score in test [8] was 1.26; in test [9], 0.562; in [10] it was 0.0968; in [11] it was 1.23; in [13] it was 0.893; in test [14], -0.0635. The composite z-score was -0.747 in [15]; -0.0704 in test [16]; -0.164 in test [17]; 0.372 in test [18]; 0.089 in [19]; 0.595 in test [20]. Moreover, the z-score in [4] is -0.0873 (inactive); in test [12], -0.953.

Regarding `CCOC(=O)NN=C1C[C@@H](O)[C@@H](O)[C@@H]2[C@@H]3C(=O)N(C4CCCCC4)C(=O)[C@@H]3CC[C@@H]12`, the composite z-score is 0.104 in [1]; -0.192 in test [2]; -0.499 in [3]; 0.534 in [5]; 0.132 in test [6]; 0.34 in [7]. Also, the composite z-score was 0.297 in [8]; 0.476 in [9]; 0.212 in test [10]; 0.0883 in test [11]; 0.342 in test [13]; -0.29 in test [14]. The composite z-score in test [15] was -0.401; in test [16] it was -0.0462; in test [17], -0.341; in test [18] it was -0.158; in [19], 0.109; in test [20] it was 0.601. Besides, the z-score in test [4] was 1.06 (inactive); in test [12], -0.336.

With `O=C1C[C@@H](O)[C@@H](O)[C@@H]2[C@@H]3C(=O)N(Cc4ccc5c(c4)OCO5)C(=O)[C@@H]3CC[C@@H]12`, the composite z-score in [1] is 0.27; in test [2], -0.159; in [3], -0.562; in test [5] it was 0.715; in test [6], 0.45; in [7], 0.428. Moreover, the composite z-score in [8] is 0.675; in test [9], 0.78; in [10], 0.365; in test [11], -0.0301; in [13], 0.796; in test [14], -0.504. Besides, the composite z-score in test [15] is -0.56; in [16], -0.0405; in test [17], 0.0278; in test [18] it was -0.239; in test [19], 0.441; in test [20] it was 0.0541. In addition, the z-score in test [4] is 0.706 (inactive); in test [12], -0.644.

`C[C@@H]1CC[C@H]2C(=O)O[C@H](COc3ccc(C(C)(C)C)cc3)CN2[C@H]1c1ccc(Br)cc1`: the composite z-score in test [1] is 0.751; in [2], -0.136; in [3], -0.299; in test [5], -0.0611; in test [6], -0.533; in test [7], -0.287. Moreover, the composite z-score was -0.175 in [8]; 0.0539 in test [9]; 0.352 in [10]; -0.387 in test [11]; 0.113 in test [13]; -0.11 in test [14]. The composite z-score in test [15] is 0.347; in test [16], 0.721; in test [17], -0.415; in test [18] it was -0.514; in test [19], -0.15; in test [20] it was 0.323. Also, the z-score in test [4] was 0.148 (inactive); in test [12], 0.0366.
